The nature of assay [1]: stimulators of nuclear beta-catenin in C2C12, primary screen, imaging, WNT3A-conditioned medium, mouse C2C12, NPC library (AID 1117326; in the data active = nuclear beta-catenin stimulation mostly above about 4.2%, no sharp cut-off; inactive = mostly below about 10%). The following applies: stronger effect = higher value.
Assay [2] in a line: stimulators of insulin release from INS-1E, primary screen, cell-based, 5 mM glucose, NPC library (AID 1117329;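 active = compound raises insulin release from rat beta cells at 5 mM glucose, no numeric limit stated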). Conditions: rat INS-1E insulin secretion, at 10 µM, stronger effect = higher value.
Assay [3] can be described thus: growth inhibition of GSK3B-pretreated HCT116 cells – cell-based, CellTiter-Glo, 0.2 to 20 µM (AID 1117336;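 active = compounds lowering colon cancer cell viability after pretreatment blocking the GSK3B kinase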). The following applies: HCT116 viability after GSK3B inhibitor, at 20 µM, stronger effect = higher value. Background: ATP-based viability assays read luminescence as a measure of living cells.
Assay [4] is described as follows: inhibition of endothelial tube formation, primary screen, imaging, VEGF stimulated, CD31 staining, tube area, NPC library (AID 1117340;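 active = compound that reduces growth-factor-driven endothelial tube area in a mixed cell culture, no cutoff stated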). Conditions: VEGF-stimulated ADSC/ECFC co-culture, at 10 µM, stronger effect = higher value.
The nature of assay [5]: glucagon-like peptide 1 release enhancers, primary assay, NCI-H716 cell line, NPC library (AID 1117341;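 active = compound raises GLP1 secretion from the human gut endocrine cells, with no numeric limit stated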). Conditions: NCI-H716 cells, at 10 µM, stronger effect = higher value.
A short description of assay [6]: HCT116 colon cancer cell growth inhibition, primary screen, CellTiter-Glo luminescence, NPC library (AID 1117342;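 active = compounds that lower survival of HCT116 colon cancer cells in the luminescence readout, no numeric limit stated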). Conditions: at 20 µM (top of the series).
Assay [7] can be described thus: CellTiter-Glo luminescent readout of SW480 viability loss, NPC library primary (AID 1117343;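 active = compounds that lower viability of the colon cancer cells in the luminescence readout, with no numeric limit stated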). The following applies: CellTiter-Glo luminescence; at 20 µM (top of the series) unless noted.
A short description of assay [8]: decreased DLD-1 cellular survival, CellTiter-Glo luminescent readout, NPC compound collection, primary HTS (AID 1117346;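 active = compounds that lower survival of DLD-1 colon cancer cells in the luminescence readout, no cutoff given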). The following applies: DLD-1 viability, CellTiter-Glo luminescence; at 20 µM (top of the series).
Assay [9] can be described thus: growth inhibition of DIPG glioma cells, dose response, cell-based, JHH-DIPG-1, MIPE4.0, CellTiter-Glo, qHTS (AID 1347062; cut-off not given, nearly all actives have AC50 up to about 27 µM;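 as to AC50: cells exposed to compound for two days before readout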). Conditions: JHH-DIPG-1 viability, CellTiter-Glo ATP luminescence.
Assay [10] can be described thus: growth inhibition of DIPG glioma cells, dose response, cell-based, SU-DIPG-IV, MIPE4.0, CellTiter-Glo, qHTS (AID 1347063).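 Also: compound exposure lasted 48 hours before the viability readout.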 The following applies: SU-DIPG-IV viability, CellTiter-Glo ATP luminescence.
A short description of assay [11]: SU-DIPG-VI glioma cell viability, MIPE4.0 library, CellTiter-Glo luminescence, qHTS (AID 1347066).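 Also: cells exposed to compound for 48 hours before readout.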 The following applies: CellTiter-Glo ATP luminescence.
Assay [12] can be described thus: survival rescue of mitochondrial mutant cells in low glucose, primary screen, MELAS cybrids, Rieske KO mouse fibroblasts, CellTiter-Glo (AID 1508586;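 active = mean z-score across replicates of 1.96 or higher in either the MELAS or the Rieske mutant cell line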;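 also: z relative to plate mean and SD of compound and empty wells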).
Assay [13] can be described thus: sensitizers of A549 cells to miR-34 induction, primary screen, imaging, A549 dox-inducible miR-34, nuclei and caspase counts (AID 1347080;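 active = compounds whose cell count with miR-34 switched on is under 0.7 times the count with it off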). The following applies: A549 miR-34 inducible, Hoechst nuclei count, 48 h.
Assay [14] can be described thus: liver-stage malaria parasite growth inhibition, primary screen, cell-based, HepG2, luciferase luminescence, HepG2 viability (AID 624349; in the data active = parasite load remaining mostly below about 12%, no sharp cut-off; inactive = mostly above about 10%;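 also: 100% = mean of DMSO negative control wells on the same plate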). The following applies: P. berghei liver stage in HepG2, luciferase luminescence, concentration not given here; parasite load remaining: stronger effect = lower value; viability: measured here: HepG2 viability without parasites.
Assay [15] concerns the target NAD(+) hydrolase SARM1 (Homo sapiens) (UniProt Q6SZW1). Nature of the assay: SARM1 TIR NADase inhibitors, cell lysate, NAD-Glo luminescence (AID 1508614;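 active = compound whose remaining NAD level is above about 45 nM, limit read from the data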;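 also: higher remaining NAD means stronger inhibition of SARM1 NADase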). The following applies: SAM-TIR HEK293T lysate NADase, at 1 µM, stronger effect = higher value.
Assay [16] can be described thus: viability rescue of complex I mutant cybrids, primary screen, cell-based, galactose medium, ATP luminescence (AID 1645843;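 active = z-score of at least 1.8 in each of two replicates, scored against plate mean and spread of sample wells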;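 also: positive z means more ATP and so rescue of galactose-driven cybrid death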). Conditions: complex I mutant cybrid cells, 72 h, stronger effect = higher value.
[17] abbreviates: MELAS cybrid survival, CellTiter-Glo 48 h, stronger effect = higher value.
Where [18] appears, read: Rieske KO mouse fibroblast survival, CellTiter-Glo 72 h.
[19] abbreviates: stronger effect = lower value, cell number ratio, induced over uninduced.
Where [20] appears, read: measured here: relative caspase fold change +Dox/-Dox.
Setting [21] is: measured here: total cells with miR-34 induction, stronger effect = lower value.
[22] abbreviates: measured here: total cells without miR-34 induction.

SMILES strings stand for the structures. Values joined by “and” are separate entries in the source; they are usually repeats but may differ in a detail not shown here. Equal values may be shown once. Records with an inconclusive call do not appear. Active and inactive are the calls of the source. Unless noted, the limit is not given here; nearly all actives have AC50 up to about 30 µM.

Sequence of NAD(+) hydrolase SARM1 (Homo sapiens) (Q6SZW1 whole entry, looked up): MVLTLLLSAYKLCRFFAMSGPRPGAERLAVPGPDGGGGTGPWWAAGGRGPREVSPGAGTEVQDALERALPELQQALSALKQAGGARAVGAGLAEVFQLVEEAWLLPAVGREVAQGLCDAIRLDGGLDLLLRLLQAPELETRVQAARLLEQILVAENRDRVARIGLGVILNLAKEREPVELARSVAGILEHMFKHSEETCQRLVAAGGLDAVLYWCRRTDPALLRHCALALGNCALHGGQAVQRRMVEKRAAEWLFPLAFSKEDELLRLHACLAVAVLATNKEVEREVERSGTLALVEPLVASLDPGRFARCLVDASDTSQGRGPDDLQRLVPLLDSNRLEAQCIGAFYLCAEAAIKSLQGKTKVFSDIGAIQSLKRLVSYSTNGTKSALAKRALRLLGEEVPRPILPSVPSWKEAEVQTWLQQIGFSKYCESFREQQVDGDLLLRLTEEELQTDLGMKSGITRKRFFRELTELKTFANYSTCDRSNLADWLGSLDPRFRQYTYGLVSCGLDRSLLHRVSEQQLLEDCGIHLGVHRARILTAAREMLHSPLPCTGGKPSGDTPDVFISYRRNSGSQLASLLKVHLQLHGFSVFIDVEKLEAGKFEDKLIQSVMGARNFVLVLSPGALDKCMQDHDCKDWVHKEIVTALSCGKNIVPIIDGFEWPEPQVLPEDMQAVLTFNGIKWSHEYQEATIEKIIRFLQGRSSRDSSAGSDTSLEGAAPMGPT

As to `CN1C[C@H]2c3ccccc3Oc3ccc(Cl)cc3[C@@H]2C1`, the nuclear beta-catenin stimulation in [1] (at 10 µM) is 0.7% (inactive); in assay [1] (stimulation, at 2 µM) it was -0.7%. Further, the insulin secretion stimulation in [2] is 9% (inactive). The viability decrease in assay [3] was 30.4% (inactive). For the same molecule, in assay [4], the tube area decrease was 28.3% (inactive). Besides, in assay [5], the GLP1 secretion stimulation is 4.4% (inactive). Moreover, in [6], the inhibition of viability was 39.3% (inactive). For the same molecule, the viability decrease (inhibition) in [7] is 80.6% (active); in assay [8] it was 34.3% (inactive). In addition, the call in assay [9], in [10] and in assay [11] was inactive. Besides, the figures for the z-score in assay [12] (setting [17]) and in [12] (setting [18]) were 0.874 (inactive) and 0.408, respectively.

With `O=C(O)[C@H](O)c1ccccc1`, the nuclear beta-catenin stimulation in [1] (at 10 µM) was 3.7% (inactive); in assay [1] (stimulation, at 2 µM) it was 3.1%. Besides, the insulin secretion stimulation in assay [2] was -0.6% (inactive). Further, the viability decrease in assay [3] is -6.9% (inactive). The tube area decrease in assay [4] is -9.1% (inactive). For the same molecule, the GLP1 secretion stimulation in assay [5] is 1.8% (inactive). Besides, the inhibition of viability in assay [6] is -5.47% (inactive). Also, the viability decrease (inhibition) is -30.4% (inactive) in assay [7] and -21.9% (inactive) in assay [8]. The fold change in assay [13] (setting [19]) was 0.975 (inactive); in assay [13] (setting [20]) it was 0.478. The cell count in [13] (setting [21]) amounted to 5430; in assay [13] (setting [22]), 5570.

Turning to `CC=CC1=C(C(=O)O)N2C(=O)[C@@H](NC(=O)[C@H](N)c3ccc(O)cc3)[C@H]2SC1`, the nuclear beta-catenin stimulation in assay [1] (at 10 µM) is 1% (inactive); in [1] (stimulation, at 2 µM), 2.9%. In assay [2], the insulin secretion stimulation was -0.3% (inactive). Further, the viability decrease in assay [3] is 4.9% (inactive). For the same molecule, the tube area decrease in assay [4] is -8.9% (inactive). For the same molecule, the GLP1 secretion stimulation in assay [5] is -4% (inactive). Also, the inhibition of viability in assay [6] was 41.6% (inactive). For the same molecule, the viability decrease (inhibition) in assay [7] is 45.4% (inactive); in [8], 33.9% (inactive). Also, the call in [9], in assay [10] and in assay [11] was inactive.

Take `C[C@@H]1C[C@H]2[C@@H]3CCC4=CC(=O)C=C[C@]4(C)[C@@]3(Cl)[C@@H](O)C[C@]2(C)[C@@]1(OC(=O)c1ccco1)C(=O)CCl`: the parasite load remaining in [14] is 101% (inactive) and 89.2% (inactive). For the same molecule, the viability (usually a per cent measure of how many cells are alive, often set against a control) in assay [14] is 90.7% and 72.5%. Further, the nuclear beta-catenin stimulation was 23.1% (inactive) in assay [1] (at 10 µM) and 2.8% in [1] (stimulation, at 2 µM). Besides, the insulin secretion stimulation in assay [2] is -0.7% (inactive). In addition, in assay [3], the viability decrease was -43% (inactive). Moreover, the tube area decrease in [4] is 99.7% (active). For the same molecule, the GLP1 secretion stimulation in assay [5] was 3.9% (inactive). In [6], the inhibition of viability was 67% (active). Also, the viability decrease (inhibition) was 119% (active) in [7] and 95.5% (active) in assay [8]. For the same molecule, the AC50 (commonly the concentration at which the activity in the assay is half-maximal) in assay [9] is 4.69 µM (active); in assay [10] it was 13.2 µM (active); in assay [11], 20.9 µM (active). In addition, the values for the fold change in [13] (setting [19]) and in assay [13] (setting [20]) were 0.786 (inactive) and 1.68, respectively. In addition, the cell count in [13] (setting [21]) turned out to be 4000; in [13] (setting [22]) it was 5090. Further, the z-score in assay [12] (setting [17]) is -1.01 (inactive); in [12] (setting [18]) it was -0.104. For the same molecule, in assay [15], the remaining NAD was 10 nM (inactive).

`COC(=O)C1=C(C)NC(C)=C(C(=O)OCCN2CCN(C(c3ccccc3)c3ccccc3)CC2)C1c1cccc([N+](=O)[O-])c1` (stereo not drawn): in assay [14], the parasite load remaining was 20.2% (inactive). The same molecule yielded a viability in [14] of 100%. For the same molecule, the nuclear beta-catenin stimulation in [1] (at 10 µM) is 7.1% (inactive); in assay [1] (stimulation, at 2 µM), 1.4%. In addition, the insulin secretion stimulation in [2] is -1.1% (inactive). For the same molecule, in assay [3], the viability decrease was 52.2% (active). Besides, in [4], the tube area decrease was 106% (active). Moreover, in assay [5], the GLP1 secretion stimulation was -1.8% (inactive). The inhibition of viability in assay [6] is 78.5% (active). Besides, the results for the viability decrease (inhibition) in assay [7] and in [8] were 135% (active) and 96.4% (active), respectively. For the same molecule, the molecule was classed as inactive in assay [9], in assay [10] and in [11]. For the same molecule, the z-score in assay [12] (setting [17]) was -0.211 (inactive) and -0.214 (inactive) and 0.218 (inactive); in assay [12] (setting [18]), 1.09 and 0.891 and 0.572; in assay [16] it was -1.36 (inactive). Further, the remaining NAD in assay [15] is 10 nM (inactive).

The values above are taken from PubChem BioAssay.
